Test results published in PubChem BioAssay (NCATS).
Results filed as inconclusive are left out. This is one part of the list. A call without a number means that no potency is given here. The source made the active and inactive calls. Unless noted, calls come from the whole dose curve; as a rule, active = well fitted curve in the direction sought with a large enough effect; inconclusive = small, poorly fitted or top-dose-only effect, or another doubt; inactive = no such curve, though single readings can be large; an effect the other way counts as inactive or inconclusive.

Columns and labels:
[1] = target: Cytochrome P450 3A4 (Homo sapiens) (UniProt P08684); assay: qHTS Assay for Activators of Cytochrome P450 3A4 (AID 885); note: nearly all actives have a fitted effect of over 65% in size
Summary of the method: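 Human CYP3A4 dealkylates Luciferin-PPXE to luciferin, which luciferase detection converts to light. Substrate was at its KM (25uM), buffer 200mM KPO4, reaction 60 min at RT.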

[2] = target: Peroxisome proliferator-activated receptor delta (Homo sapiens) (UniProt Q03181); assay: qHTS assay for small molecule agonists of peroxisome proliferator-activated receptor delta signaling (AID 588534; calls by dose curve)
Summary of the method: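 Agonist-mode qHTS; reporter cells, 5 hrs 37 C pre-incubation; compound titration, 18 hrs 37 C; CCF4 dye, 2 hrs RT; fluorescence read. EC50/efficacy via Hill fit.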

[3] = qHTS assay for environmental chemicals that activate the Aryl hydrocarbon Receptor (AhR) signaling pathway (AID 651777); conditions: 1A2-DRE human hepatoma cells, luciferase, 24 h; activation: stronger effect = higher value; note: nearly all actives have a fitted effect of over 15% in size; note: potency is the fitted concentration of half-maximal effect
Summary of the method: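 Stable CYP1A2 promoter/DRE-luciferase human hepatoma line treated 24 hr; One-Glo luminescence, 30 min RT.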

[4] = qHTS for Inhibitors of the vitamin D receptor (VDR): Hit Validation using a Texas Red Assay (AID 602201)
Summary of the method: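 Fluorescence polarization (Ex 595/Em 615 nm) of Texas Red (7 nM) with 1.5 uM VDR-LBD and LG19078 (final concentrations). Compounds were incubated for 2 hours at room temperature.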

[5] = target: Peroxisome proliferator-activated receptor gamma (Homo sapiens) (UniProt P37231); assay: qHTS assay for small molecule agonists of peroxisome proliferator-activated receptor gamma signaling (AID 588536; active = well fitted curve in the direction sought with a large enough effect in the signal ratio, with a control signal flat, not every such curve was filed as active; the % refers to the signal ratio)
Summary of the method: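 Cells were plated and held 6–6.5 h at 37 C, then compounds were added as a titration series. After a further 16 h, CCF4 dye was loaded for 2 h at room temperature and emission at 460/530 nm recorded.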

[6] = target: Vitamin D3 receptor (Homo sapiens) (UniProt P11473); assay: qHTS assay for small molecule agonists of vitamin D receptor signaling (AID 588543; calls by dose curve)
Summary of the method: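 qHTS in agonist mode: compound titrations stimulate a VDR-driven β-lactamase reporter in HEK293T cells over 16 h at 37 °C. Response normalized to 50 nM 1α,25-dihydroxyvitamin D3 = 100%, DMSO = 0%; Hill fitting gives EC50 and maximal response.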

[7] = qHTS assay for small molecule antagonists of retinoid X receptor alpha signaling (AID 588546); conditions: HEK293T RXRa-UAS-bla, beta-lactamase ratio, antagonist mode; measured here: W530 green channel, cytotoxicity proxy;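 note: cells stimulated with 9-cis-retinoic acid as agonist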
Summary of the method: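 Beta-lactamase reporter inhibition, read as CCF4 fluorescence ratio (ex 405, em 460/530 nm) after 2 h at RT. HEK293T UAS-bla cells, 2500/well, were stimulated with 9-cis-RA at 500 or 100 nM final alongside test compound for 18 h at 37 C.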

[8] = target: Peroxisome proliferator-activated receptor alpha (Homo sapiens) (UniProt Q07869); assay: qHTS assay for small molecule agonists of the peroxisome proliferator-activated receptor alpha (PPARalpha) signaling pathway (AID 651778); conditions: PathHunter PPARalpha complementation, chemiluminescence, 6 h; max response: stronger effect = higher value
Summary of the method: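 Cells plated at 2,000/well and held overnight at 37 C, 5% CO2, then compound added by pin tool for 6 hr; after PathHunter detection reagent and 60 min at room temperature, chemiluminescence from enzyme complementation was read.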

[9] = qHTS assay for small molecule agonists of the antioxidant response element (ARE) signaling pathway measured by Nrf2-dependant transcriptional activity (AID 720636; active = well fitted curve in the direction sought with a large enough effect in the repeat runs; an effect the other way counts as inactive or inconclusive;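 note: HepG2 cells with an ARE-driven luciferase reporter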)
Summary of the method: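 Reporter gene assay, HepG2 ARE-luc: 16 hr compound, 37 C, 5% CO2; read-out luciferase luminescence.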

[10] = qHTS assay for small molecule agonists of the antioxidant response element (ARE) signaling pathway measured by Nrf2-dependant transcriptional activity - cell viability counter screen (AID 720653; active = well fitted curve in the direction sought with a large enough effect in the repeat runs; an effect the other way counts as inactive or inconclusive); conditions: ARE-bla HepG2 viability, CellTiter-Glo ATP luminescence, 16 h; max response: stronger effect = lower value
Summary of the method: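 ARE-bla HepG2 cells (2,000/well) rested 5 hrs at 37C/5% CO2, then exposed to compounds in DMSO for 16 hrs. Viability was read in the same wells as intracellular ATP by luminescence, 30 min at room temperature after reagent addition.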

[11] = qHTS assay for cell viability of HEK293 cells (AID 743288); conditions: ATP luminescence (CellTiter-Glo), 18 h; max response: stronger effect = lower value; note: nearly all actives have a fitted effect of over 50% in size
Summary of the method: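 Quantitative high-throughput screen: compounds were pinned onto parental HEK293 cells (2,000 per well) after a minimum 5 h settling at 37 C, incubated 18 h at 37 C, and intracellular ATP measured by luciferase luminescence.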

[12] = target: Vitamin D3 receptor (Homo sapiens) (UniProt P11473); assay: qHTS for Inhibitors of the vitamin D receptor (VDR): Hit Validation in Primary Screen (AID 602199); conditions: VDR-coactivator inhibition assay, qHTS confirmation; note: potency is the fitted concentration of half-maximal effect
Summary of the method: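 Fluorescence polarization assay of VDR binding to Alexa 647-labelled SRC2-3 coactivator peptide: 800nM VDR with 5uM LG19078 agonist, compounds, 2 h at room temperature, read Ex 620 nm/Em 688 nm.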

[13] = target: Vitamin D3 receptor (Homo sapiens) (UniProt P11473); assay: qHTS for Inhibitors of the vitamin D receptor (VDR): Hit Validation using a Fluorescein Assay (AID 602200); conditions: VDR-coactivator binding, fluorescein fluorescence polarization; note: potency is the fitted concentration of half-maximal effect
Summary of the method: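 Fluorescence polarization (Ex 495 nm/Em 520 nm) read after 2 h at room temperature, reporting disruption of binding between 1.5 uM VDR-LBD, liganded by 5 uM LG19078, and 5 nM fluorescein-labelled SRC2-3 coactivator peptide (final concentrations).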

[14] = target: Vitamin D3 receptor (Homo sapiens) (UniProt P11473); assay: qHTS for Inhibitors of the vitamin D receptor (VDR): Hit Validation using a Beta-Lactamase Assay (AID 602202)
Summary of the method: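 Stably transfected HEK293 cells express a VDR–GAL4 DNA-binding-domain fusion driving a UAS beta-lactamase reporter, stimulated by agonist LG190178. Compounds were added 4 h after plating and incubated 18 h. A FRET beta-lactam substrate was then added for 2 h and cleaved substrate emission read at 447 nm.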

[15] = target: Flap endonuclease 1 (Homo sapiens) (UniProt P39748); assay: qHTS Assay for the Inhibitors of FEN1: Confirmatory Assay for Cherry-picked Compounds (AID 720498); conditions: FEN1 flap cleavage, TAMRA/BHQ2 fluorogenic DNA substrate; note: potency is the fitted concentration of half-maximal effect; nearly all actives have a fitted effect of over 60% in size
Summary of the method: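 Human FEN1 (10 nM reagent) was preincubated with compounds for 15 min at room temperature, then 50 nM final double-flap DNA substrate (5'-TAMRA flap, BHQ-2 quencher strand) was added. Fluorescence (ex 525/em 598 nm) was read at 0 and 15 min.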

[16] = target: DNA polymerase eta (Homo sapiens) (UniProt Q9Y253); assay: qHTS for Inhibitors of Polymerase Eta: Confirmatory Assay for Cherry-picked Compounds (AID 720502); conditions: Pol eta primer extension, TAMRA/BHQ fluorescence, 10 min; note: potency is the fitted concentration of half-maximal effect
Summary of the method: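 Enzyme at 10 nM is mixed with pin-transferred compound and left 15 min at room temperature. Substrate (50 nM final) is then added, and plates are read at 0 min and after 10 min.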

[17] = target: Voltage-gated inwardly rectifying potassium channel KCNH2 (Homo sapiens) (UniProt Q12809); assay: qHTS Assay for Small Molecule Inhibitors of the Human hERG Channel Activity (AID 588834);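 note: potency is the fitted concentration of half-maximal effect; lower thallium flux fluorescence means stronger hERG block; nearly all actives have a fitted effect of over 50% in size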
Summary of the method: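 Cells were infected with hERG-BacMam virus for 4 hrs at room temperature, grown overnight, then seeded at 2000/well. After dye loading and roughly 10 min compound treatment, thallium influx was triggered and fluorescence recorded.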

Sequence of Vitamin D3 receptor (Homo sapiens) (P11473 whole entry, looked up, the tested form may be a part): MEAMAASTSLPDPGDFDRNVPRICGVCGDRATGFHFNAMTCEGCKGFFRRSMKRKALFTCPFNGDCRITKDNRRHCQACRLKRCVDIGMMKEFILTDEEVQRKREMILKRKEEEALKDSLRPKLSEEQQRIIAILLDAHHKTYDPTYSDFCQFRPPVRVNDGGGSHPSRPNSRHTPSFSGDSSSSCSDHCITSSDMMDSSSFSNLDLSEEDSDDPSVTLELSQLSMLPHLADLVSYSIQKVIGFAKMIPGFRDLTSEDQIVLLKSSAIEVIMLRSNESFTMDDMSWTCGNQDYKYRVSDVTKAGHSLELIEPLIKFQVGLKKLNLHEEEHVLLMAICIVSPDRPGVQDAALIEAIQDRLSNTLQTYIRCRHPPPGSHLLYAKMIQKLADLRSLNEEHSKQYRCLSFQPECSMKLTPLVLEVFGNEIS
Sequence of Peroxisome proliferator-activated receptor delta (Homo sapiens) (Q03181 whole entry, looked up): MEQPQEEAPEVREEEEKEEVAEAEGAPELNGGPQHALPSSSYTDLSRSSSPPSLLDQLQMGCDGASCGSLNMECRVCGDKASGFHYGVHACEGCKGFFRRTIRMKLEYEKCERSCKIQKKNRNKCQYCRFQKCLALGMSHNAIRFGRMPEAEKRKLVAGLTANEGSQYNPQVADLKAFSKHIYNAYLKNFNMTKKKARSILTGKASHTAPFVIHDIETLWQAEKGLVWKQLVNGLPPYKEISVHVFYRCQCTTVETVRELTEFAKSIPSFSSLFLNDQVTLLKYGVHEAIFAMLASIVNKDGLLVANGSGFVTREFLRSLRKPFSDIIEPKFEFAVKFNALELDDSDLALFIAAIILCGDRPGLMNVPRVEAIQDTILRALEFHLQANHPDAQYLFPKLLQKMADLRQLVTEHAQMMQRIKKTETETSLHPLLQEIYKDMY
Sequence of Cytochrome P450 3A4 (Homo sapiens) (P08684 whole entry, looked up): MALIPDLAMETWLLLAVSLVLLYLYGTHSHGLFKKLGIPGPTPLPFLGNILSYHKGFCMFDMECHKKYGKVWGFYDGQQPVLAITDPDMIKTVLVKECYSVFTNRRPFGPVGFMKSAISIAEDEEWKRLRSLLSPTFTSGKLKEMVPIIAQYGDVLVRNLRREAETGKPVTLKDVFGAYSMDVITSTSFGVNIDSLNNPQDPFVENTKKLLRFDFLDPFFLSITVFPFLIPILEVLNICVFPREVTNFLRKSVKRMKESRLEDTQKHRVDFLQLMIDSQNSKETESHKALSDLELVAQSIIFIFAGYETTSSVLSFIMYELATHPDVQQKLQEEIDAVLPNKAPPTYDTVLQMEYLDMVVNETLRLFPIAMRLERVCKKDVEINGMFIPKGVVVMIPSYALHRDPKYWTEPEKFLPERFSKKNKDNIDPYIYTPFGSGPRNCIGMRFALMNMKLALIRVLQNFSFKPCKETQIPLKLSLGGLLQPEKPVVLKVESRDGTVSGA
Sequence of Flap endonuclease 1 (Homo sapiens) (P39748 whole entry, looked up): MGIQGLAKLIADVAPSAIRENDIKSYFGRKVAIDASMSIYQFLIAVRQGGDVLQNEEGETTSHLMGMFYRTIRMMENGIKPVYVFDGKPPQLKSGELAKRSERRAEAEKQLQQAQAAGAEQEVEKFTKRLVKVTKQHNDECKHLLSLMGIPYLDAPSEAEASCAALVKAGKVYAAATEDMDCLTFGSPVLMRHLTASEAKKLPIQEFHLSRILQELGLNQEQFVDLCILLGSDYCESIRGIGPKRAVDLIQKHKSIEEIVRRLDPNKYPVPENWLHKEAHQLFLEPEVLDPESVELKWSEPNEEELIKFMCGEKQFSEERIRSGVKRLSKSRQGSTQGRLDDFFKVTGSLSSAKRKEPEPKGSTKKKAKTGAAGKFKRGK
Sequence of DNA polymerase eta (Homo sapiens) (Q9Y253 whole entry, looked up): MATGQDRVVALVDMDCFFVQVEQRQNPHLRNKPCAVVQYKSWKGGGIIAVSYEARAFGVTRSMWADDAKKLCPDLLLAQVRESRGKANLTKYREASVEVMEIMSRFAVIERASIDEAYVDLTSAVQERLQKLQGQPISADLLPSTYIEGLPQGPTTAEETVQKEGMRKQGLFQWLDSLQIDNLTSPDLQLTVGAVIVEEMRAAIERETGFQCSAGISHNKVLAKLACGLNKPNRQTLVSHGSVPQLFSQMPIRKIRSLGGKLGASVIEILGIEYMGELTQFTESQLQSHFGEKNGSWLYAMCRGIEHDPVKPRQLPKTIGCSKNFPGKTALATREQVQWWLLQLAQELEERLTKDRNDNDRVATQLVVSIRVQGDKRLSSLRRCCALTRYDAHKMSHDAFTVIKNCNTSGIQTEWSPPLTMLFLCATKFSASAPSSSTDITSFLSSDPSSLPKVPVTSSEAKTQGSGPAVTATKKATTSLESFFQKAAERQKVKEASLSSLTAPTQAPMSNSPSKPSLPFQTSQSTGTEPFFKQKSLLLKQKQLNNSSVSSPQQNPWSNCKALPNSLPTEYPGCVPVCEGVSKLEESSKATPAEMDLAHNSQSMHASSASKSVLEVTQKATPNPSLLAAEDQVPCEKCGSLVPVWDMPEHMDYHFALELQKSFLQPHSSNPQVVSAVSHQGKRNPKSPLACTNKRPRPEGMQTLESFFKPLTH
Sequence of Peroxisome proliferator-activated receptor alpha (Homo sapiens) (Q07869 whole entry, looked up): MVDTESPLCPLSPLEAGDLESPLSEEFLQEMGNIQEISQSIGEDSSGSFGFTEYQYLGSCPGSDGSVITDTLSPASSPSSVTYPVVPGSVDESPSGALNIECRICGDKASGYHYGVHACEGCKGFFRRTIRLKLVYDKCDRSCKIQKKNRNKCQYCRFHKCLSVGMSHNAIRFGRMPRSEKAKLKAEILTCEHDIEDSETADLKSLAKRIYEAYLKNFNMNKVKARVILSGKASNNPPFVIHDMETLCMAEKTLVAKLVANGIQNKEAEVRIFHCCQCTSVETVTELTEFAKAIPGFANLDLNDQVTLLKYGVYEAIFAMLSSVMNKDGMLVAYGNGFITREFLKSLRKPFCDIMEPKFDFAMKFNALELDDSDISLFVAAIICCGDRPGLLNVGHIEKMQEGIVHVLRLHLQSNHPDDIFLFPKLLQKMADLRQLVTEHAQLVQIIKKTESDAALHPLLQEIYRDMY
Sequence of Voltage-gated inwardly rectifying potassium channel KCNH2 (Homo sapiens) (Q12809 whole entry, looked up): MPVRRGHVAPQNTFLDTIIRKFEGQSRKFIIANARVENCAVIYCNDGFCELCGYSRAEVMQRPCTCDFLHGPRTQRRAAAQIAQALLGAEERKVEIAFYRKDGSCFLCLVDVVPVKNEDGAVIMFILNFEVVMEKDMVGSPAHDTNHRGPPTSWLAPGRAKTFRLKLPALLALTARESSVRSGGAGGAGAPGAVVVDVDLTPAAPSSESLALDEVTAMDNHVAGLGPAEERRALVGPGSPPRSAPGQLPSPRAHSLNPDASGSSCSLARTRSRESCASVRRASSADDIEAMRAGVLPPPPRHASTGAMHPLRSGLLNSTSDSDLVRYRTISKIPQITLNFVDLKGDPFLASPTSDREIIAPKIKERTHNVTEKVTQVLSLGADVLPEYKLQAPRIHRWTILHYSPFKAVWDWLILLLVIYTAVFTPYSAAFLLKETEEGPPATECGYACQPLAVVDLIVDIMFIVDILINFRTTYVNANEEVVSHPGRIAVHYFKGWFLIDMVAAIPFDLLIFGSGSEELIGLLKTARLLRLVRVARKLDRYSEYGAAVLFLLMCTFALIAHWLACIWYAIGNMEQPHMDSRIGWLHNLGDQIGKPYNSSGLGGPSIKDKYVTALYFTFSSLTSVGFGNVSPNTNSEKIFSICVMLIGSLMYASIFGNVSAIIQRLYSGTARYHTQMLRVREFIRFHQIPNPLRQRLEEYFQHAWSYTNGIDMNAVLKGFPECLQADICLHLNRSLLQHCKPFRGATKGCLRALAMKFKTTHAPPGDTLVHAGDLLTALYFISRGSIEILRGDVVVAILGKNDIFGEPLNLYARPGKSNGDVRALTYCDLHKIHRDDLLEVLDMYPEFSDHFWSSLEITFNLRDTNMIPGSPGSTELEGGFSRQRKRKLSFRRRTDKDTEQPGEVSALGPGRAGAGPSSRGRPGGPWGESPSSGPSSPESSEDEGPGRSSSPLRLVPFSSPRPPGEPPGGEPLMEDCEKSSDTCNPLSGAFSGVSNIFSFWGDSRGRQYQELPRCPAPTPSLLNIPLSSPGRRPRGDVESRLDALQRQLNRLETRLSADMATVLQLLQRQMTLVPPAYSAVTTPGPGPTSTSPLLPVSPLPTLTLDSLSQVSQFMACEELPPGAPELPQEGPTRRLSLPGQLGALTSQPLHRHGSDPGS
Sequence of Peroxisome proliferator-activated receptor gamma (Homo sapiens) (P37231 whole entry, looked up): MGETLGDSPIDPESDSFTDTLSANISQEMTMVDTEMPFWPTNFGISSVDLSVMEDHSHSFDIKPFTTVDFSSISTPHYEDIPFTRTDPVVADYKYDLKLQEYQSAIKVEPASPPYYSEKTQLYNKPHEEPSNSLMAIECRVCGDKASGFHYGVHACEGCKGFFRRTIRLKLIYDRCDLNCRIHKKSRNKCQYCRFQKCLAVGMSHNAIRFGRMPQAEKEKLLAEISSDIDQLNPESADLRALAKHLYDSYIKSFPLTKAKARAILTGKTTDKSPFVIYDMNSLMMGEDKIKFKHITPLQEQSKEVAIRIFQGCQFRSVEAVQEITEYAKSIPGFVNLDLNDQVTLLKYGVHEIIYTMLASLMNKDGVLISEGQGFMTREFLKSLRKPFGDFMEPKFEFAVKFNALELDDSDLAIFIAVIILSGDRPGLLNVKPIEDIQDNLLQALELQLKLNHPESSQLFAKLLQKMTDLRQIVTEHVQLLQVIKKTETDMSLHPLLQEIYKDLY

COc1ccc(C)cc1N
Potency [1]: inactive | outcome [2]: inactive

Nc1ccccc1O
outcome [2]: inactive | Potency [3]: 12.6 µM (active)

Cc1ccc(N2C(=O)NC(=O)/C(=C\c3cnc(-c4ccccc4)nc3)C2=O)cc1
Potency [4]: inactive

CN1C2CCC1/C(=C/c1ccccn1)C(=O)/C2=C\c1ccccn1
Potency [4]: inactive

CCOP(=O)(SC(C)CC)N1CCSC1=O (centres undefined)
Potency [5]: inactive | outcome [6]: inactive | max response [7]: -8.5% | activation [3]: -0.193% (inactive) | max response [8]: 1.22% (inactive) | Potency [9]: inactive | max response [10]: 14.1% (inactive) | max response [11]: 6.21% (inactive)

Cc1ccc(N)cc1[N+](=O)[O-]
Potency [1]: inactive | outcome [2]: inactive

O=C1NC(=O)N(c2ccccc2)C(=O)/C1=C/c1ccc([N+](=O)[O-])s1
Potency [12]: 26.7 µM (active) | Potency [13]: 20 µM (active) | Potency [4]: inactive | outcome [14]: inactive | Potency [15]: 19 µM (active) | Potency [16]: 30.1 µM (active)

COc1cc(/C=C/[N+](=O)[O-])ccc1O
Potency [4]: inactive

c1ccc2c(c1)Oc1ccccc1S2
Potency [17]: 28.2 µM (active)
